Our source for the Potency and outcome values is PubChem BioAssay (NCATS).

Inconclusive results are not listed. Where a call stands in place of a potency, no number is given. Active and inactive are the calls of the source. Calls follow the shape of the dose curve; as a rule, active = well fitted curve in the direction sought with a large enough effect; inconclusive = small, poorly fitted or top-dose-only effect, or another doubt; inactive = no such curve, though single readings can be large; an effect the other way counts as inactive or inconclusive.

For assay [1], the target named is ATP-dependent 6-phosphofructokinase (Trypanosoma brucei brucei) (UniProt O15648). As to the kind of experiment: qHTS Assay to Find Inhibitors of T. brucei phosphofructokinase: hit validation (AID 492961). Also: potency is read from the fitted curve at half-maximal effect. The gist of the method:
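Luminescence from ADP-Glo reports ADP generated as T. brucei PFK (1.25 nM) phosphorylates 0.5 mM fructose-6-phosphate using 0.1 mM ATP. Reactions ran 45 min at room temperature, pH 8.0.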
In general terms: Quantitative high-throughput screening tests each substance at several concentrations.

For assay [2], the target named is Tyrosyl-DNA phosphodiesterase 1 (Homo sapiens) (UniProt Q9NUW8). As to the kind of experiment: Confirmation Assay for Inhibitors of Tyrosyl-DNA Phosphodiesterase (TDP1) (AID 489007). Also: potency is read from the fitted curve at half-maximal effect; nearly all actives have a fitted effect of over 40% in size. The conditions noted are these: recombinant human TDP1 enzymatic activity, dose-response. An outline of the steps: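 AlphaScreen assay of tyrosine-FITC cleavage from a biotinylated DNA substrate (15 nM) by E. coli-expressed human Tdp1 (1 nM). Sequence: compound preincubation 15 min, reaction 5 min, bead detection 10 min, all at room temperature. No-enzyme wells give maximum signal.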
Sequence of Tyrosyl-DNA phosphodiesterase 1 (Homo sapiens) (Q9NUW8 whole entry, looked up): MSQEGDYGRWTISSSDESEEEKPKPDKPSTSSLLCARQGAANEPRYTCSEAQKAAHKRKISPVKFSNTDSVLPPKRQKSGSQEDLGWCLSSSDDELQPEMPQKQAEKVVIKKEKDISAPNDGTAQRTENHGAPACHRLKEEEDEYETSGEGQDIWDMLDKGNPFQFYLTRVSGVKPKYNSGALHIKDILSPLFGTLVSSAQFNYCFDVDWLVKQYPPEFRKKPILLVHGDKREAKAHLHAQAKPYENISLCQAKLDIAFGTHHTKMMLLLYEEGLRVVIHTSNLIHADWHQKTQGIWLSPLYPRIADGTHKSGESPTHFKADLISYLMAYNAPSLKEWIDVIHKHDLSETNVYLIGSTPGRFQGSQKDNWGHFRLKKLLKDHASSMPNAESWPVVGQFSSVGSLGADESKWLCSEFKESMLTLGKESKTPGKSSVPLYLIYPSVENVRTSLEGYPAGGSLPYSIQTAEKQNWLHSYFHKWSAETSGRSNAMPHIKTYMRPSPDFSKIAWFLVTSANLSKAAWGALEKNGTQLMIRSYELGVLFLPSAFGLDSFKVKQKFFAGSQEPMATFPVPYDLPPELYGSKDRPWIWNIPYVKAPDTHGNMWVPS

Assay [3] in a line: Validation screen for small molecules that induce DNA re-replication in MCF 10A normal breast cells (AID 463097). Also: nearly all actives have a fitted effect of over 60% in size. The gist of the method: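 DNA re-replication was detected as a rise in nuclei with elevated Hoechst fluorescence after a 48 hr compound exposure of MCF 10A cells at 37 C.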
Assay [4] in a line: Quantitative high throughput screen for delayed death inhibitors of the malarial parasite plastid, 48 hour incubation (AID 488752). Also: nearly all actives have a fitted effect of over 65% in size. The gist of the method: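 One-generation (48 h) growth assay: a decrease in luciferase signal from an integrated reporter in P. falciparum-infected red cells (0.1% parasitemia, 2% hematocrit) after compound exposure at 37 C indicates parasite inhibition.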

Assay [5] deals with M-phase phosphoprotein 8 (Homo sapiens) (UniProt Q99549). As to the kind of experiment: qHTS Validation Assay for Inhibitors for MPP8 Chromodomain Interactions with Methylated Histone Tails (AID 488949).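 Also: AlphaScreen signal from MPP8 chromodomain bound to biotinylated H3K9me3 peptide; top concentration of the series differs between compounds; nearly all actives have a fitted effect of over 55% in size.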 The gist of the method:
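Disruption of the preformed MPP8–trimethyl-H3K9 peptide complex (both 50 nM, 30 min, RT) is measured after 30 min compound exposure, using AlphaScreen proximity beads; aurintricarboxylic acid titration serves as plate control.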

The target in assay [6] is Transient receptor potential cation channel subfamily V member 1 (Homo sapiens) (UniProt Q8NER1). As to the kind of experiment: HTS Assay for Compounds that Act as Enhancers of the Vanilloid Receptor 1 (AID 488979). The gist of the method: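 TRPV1 cells loaded with Fluo-8 calcium dye; compound added and Ca2+ signal (ex 480/em 520 nm) followed 3 min, then capsaicin at EC20 added and read 2 more min to detect enhancement.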
Sequence of Transient receptor potential cation channel subfamily V member 1 (Homo sapiens) (Q8NER1 whole entry, looked up): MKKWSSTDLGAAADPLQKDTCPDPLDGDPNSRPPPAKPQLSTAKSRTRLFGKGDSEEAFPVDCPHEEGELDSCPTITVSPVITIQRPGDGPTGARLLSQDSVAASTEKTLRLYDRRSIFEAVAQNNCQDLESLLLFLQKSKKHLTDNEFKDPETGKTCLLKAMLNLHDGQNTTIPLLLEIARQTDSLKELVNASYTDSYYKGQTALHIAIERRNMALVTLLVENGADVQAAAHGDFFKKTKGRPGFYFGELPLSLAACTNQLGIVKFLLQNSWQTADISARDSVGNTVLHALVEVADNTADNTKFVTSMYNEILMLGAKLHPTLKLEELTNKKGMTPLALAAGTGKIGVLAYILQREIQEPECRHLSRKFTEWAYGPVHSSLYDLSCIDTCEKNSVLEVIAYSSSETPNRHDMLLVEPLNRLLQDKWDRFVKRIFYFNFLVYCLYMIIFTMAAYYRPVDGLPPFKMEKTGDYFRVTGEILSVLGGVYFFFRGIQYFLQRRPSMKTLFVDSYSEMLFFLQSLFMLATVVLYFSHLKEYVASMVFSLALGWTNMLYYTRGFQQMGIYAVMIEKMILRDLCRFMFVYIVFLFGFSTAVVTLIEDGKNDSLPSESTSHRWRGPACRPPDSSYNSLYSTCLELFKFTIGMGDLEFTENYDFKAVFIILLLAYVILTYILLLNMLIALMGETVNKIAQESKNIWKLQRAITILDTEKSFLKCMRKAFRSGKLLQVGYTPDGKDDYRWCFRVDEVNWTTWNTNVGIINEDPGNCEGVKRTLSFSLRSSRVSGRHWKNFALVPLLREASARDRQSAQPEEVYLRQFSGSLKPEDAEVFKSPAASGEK

For assay [7], the target named is Thyrotropin receptor (Homo sapiens) (UniProt P16473). As to the kind of experiment: qHTS Assay for Antagonists of the Thyroid Stimulating Hormone Receptor (AID 488980). Also: series mostly up to about 58 µM. The gist of the method:
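Cells expressing human TSHR (HEK293) are dispensed in HBSS/HEPES containing 70 uM RO 20-1724, compound is added, then TSH at EC80 (4 nM final). Antibody in lysis buffer follows, 30 minutes at room temperature before HTRF detection.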

Assay [8] can be described thus: Quantitative high throughput screen for delayed death inhibitors of the malarial parasite plastid, 96 hour incubation (AID 488745). Also: series mostly up to about 29 µM; nearly all actives have a fitted effect of over 70% in size. An outline of the steps: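 Decreased firefly luciferase luminescence indicates inhibited growth of reporter-integrated P. falciparum after two generations (96 h, 37 C, 5% CO2). Infected erythrocytes at 0.1% parasitemia, 2% hematocrit, in Albumax-supplemented RPMI 1640.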

Sequence of ATP-dependent 6-phosphofructokinase (Trypanosoma brucei brucei) (O15648 whole entry, looked up): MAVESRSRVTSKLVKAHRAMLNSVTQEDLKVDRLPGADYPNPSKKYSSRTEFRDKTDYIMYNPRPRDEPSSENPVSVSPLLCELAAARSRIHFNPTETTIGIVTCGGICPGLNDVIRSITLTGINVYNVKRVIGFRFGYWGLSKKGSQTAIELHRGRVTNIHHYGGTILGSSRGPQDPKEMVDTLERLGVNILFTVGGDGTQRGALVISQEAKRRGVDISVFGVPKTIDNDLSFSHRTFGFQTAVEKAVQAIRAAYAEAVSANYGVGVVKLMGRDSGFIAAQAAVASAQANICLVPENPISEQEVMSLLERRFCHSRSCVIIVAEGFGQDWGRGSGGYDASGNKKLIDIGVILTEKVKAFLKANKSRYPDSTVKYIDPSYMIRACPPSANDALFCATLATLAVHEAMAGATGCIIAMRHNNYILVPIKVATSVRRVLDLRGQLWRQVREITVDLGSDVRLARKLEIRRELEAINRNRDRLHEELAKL
Sequence of Thyrotropin receptor (Homo sapiens) (P16473 whole entry, looked up): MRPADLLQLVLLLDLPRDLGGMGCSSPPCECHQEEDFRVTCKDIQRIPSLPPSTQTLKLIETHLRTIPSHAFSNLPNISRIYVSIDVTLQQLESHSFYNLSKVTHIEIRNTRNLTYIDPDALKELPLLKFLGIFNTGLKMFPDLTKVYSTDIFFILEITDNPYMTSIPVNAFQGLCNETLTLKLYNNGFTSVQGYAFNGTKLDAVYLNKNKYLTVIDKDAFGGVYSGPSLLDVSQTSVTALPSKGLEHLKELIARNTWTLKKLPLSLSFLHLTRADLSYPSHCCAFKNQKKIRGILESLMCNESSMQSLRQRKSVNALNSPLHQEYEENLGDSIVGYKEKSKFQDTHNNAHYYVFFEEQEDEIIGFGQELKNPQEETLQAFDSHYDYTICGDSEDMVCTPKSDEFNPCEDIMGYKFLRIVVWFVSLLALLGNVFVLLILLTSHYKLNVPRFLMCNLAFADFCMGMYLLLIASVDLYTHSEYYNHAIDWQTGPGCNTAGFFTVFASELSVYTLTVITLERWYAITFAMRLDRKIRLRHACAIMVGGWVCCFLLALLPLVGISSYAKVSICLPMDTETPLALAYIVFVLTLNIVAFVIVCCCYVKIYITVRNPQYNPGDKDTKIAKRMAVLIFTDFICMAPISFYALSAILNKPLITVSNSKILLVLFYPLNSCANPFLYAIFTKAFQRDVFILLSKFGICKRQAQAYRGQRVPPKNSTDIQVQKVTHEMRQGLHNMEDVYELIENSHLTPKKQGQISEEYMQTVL
Sequence of M-phase phosphoprotein 8 (Homo sapiens) (Q99549 whole entry, looked up): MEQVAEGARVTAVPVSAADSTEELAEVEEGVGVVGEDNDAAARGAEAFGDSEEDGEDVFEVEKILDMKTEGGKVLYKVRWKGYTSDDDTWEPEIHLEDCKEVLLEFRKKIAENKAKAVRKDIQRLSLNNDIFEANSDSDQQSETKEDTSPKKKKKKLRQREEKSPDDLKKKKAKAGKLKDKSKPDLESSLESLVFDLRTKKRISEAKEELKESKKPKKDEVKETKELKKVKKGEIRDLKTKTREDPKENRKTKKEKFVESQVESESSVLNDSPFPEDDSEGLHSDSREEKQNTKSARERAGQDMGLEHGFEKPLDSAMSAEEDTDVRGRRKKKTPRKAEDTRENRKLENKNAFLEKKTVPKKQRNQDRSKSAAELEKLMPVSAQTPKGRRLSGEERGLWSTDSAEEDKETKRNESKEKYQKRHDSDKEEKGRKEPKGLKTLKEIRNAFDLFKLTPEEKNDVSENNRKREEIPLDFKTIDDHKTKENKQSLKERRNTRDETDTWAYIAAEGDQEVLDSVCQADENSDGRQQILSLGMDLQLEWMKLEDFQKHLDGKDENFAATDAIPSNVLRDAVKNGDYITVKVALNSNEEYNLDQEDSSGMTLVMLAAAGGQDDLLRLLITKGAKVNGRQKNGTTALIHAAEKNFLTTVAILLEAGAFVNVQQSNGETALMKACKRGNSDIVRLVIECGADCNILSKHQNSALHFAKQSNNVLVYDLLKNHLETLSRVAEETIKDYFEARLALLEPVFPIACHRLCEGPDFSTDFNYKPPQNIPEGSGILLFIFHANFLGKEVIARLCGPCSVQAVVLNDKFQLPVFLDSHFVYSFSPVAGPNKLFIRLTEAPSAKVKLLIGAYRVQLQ

On to `COc1ccc(C(=O)CCC(=O)O)c2ccccc12`, for which, in assay [1], the Potency entry was “inactive”.

Consider `CN1C(=O)C[C@@H](C(=O)N[C@@H](Cc2cnc[nH]2)C(=O)N2CCC[C@H]2C(N)=O)NC1=O`, for which, in assay [1], the Potency entry was “inactive”.

Take `CC(=O)Oc1cc(C(F)(F)F)ccc1C(=O)O`: the Potency result in assay [1] was “inactive”.

`OCl`: the Potency result in assay [1] is “inactive”.

`O=C(O)COc1ccccc1/C=N/NC(=O)c1ccncc1`: in assay [1], the Potency entry was “inactive”.

On to `CCCCC[C@H](O)/C=C/[C@@H]1[C@H]2C/C(=C/CCCC(=O)O)O[C@H]2C[C@H]1O`, for which the Potency entry in assay [1] was “inactive”.

As to `Cc1cc(-c2ccc(N=Nc3c(S(=O)(=O)O)cc4cc(S(=O)(=O)O)cc(N)c4c3O)c(C)c2)ccc1N=Nc1c(S(=O)(=O)O)cc2cc(S(=O)(=O)O)cc(N)c2c1O`, in assay [1], the Potency was 28.2 µM (active).

`C=Cc1ccc(S(=O)(=O)O)cc1`: in assay [2], the Potency was 12.6 µM (active). Also, in assay [1], the Potency entry is “inactive”.

For the compound `Cn1c(=O)c2c(ncn2CCOC(=O)C(C)(C)Oc2ccc(Cl)cc2)n(C)c1=O`, the Potency result in assay [1] is “inactive”.

For the compound `CC(C)CCC[C@@H](C)[C@H]1CC[C@H]2[C@@H]3CC[C@@H]4C[C@H](O)CC[C@]4(C)[C@H]3CC[C@]12C`, the Potency result in assay [1] was “inactive”.

Regarding `O=P(O)(O)OP(=O)(O)O`, the Potency entry in assay [1] is “inactive”.

Take `CN1CCC(OC(=O)C(Oc2ccc(Cl)cc2)Oc2ccc(Cl)cc2)CC1`: in assay [1], the Potency result is “inactive”.

For `O=C(O)Cc1nn(Cc2ccc(Br)cc2F)c(=O)c2ccccc12`, the Potency result in assay [1] is “inactive”.

As for `CCCCC/C=C\C/C=C\C/C=C\CCCCC(=O)O`, the Potency entry in assay [1] was “inactive”.

Regarding `COc1cc2c(cc1OC)[C@@H](Cc1cc(OC)c(OC)c(OC)c1)[N+](C)(CCCOC(=O)CC/C=C/CCC(=O)OCCC[N+]1(C)CCc3cc(OC)c(OC)cc3[C@H]1Cc1cc(OC)c(OC)c(OC)c1)CC2` (stereo partly specified), the Potency result in assay [1] was “inactive”.

For `O=c1[nH]c(=O)n([C@H]2C[C@H](O)[C@@H](CO)O2)cc1/C=C/Br`, the outcome in assay [3], in assay [4], in assay [5], in assay [6] and in assay [7] was inactive. The Potency result in assay [1] is “inactive”.

As to `CC(C)(C)CC(C)(C)c1cc(Cc2cc(C(C)(C)CC(C)(C)C)cc(-n3nc4ccccc4n3)c2O)c(O)c(-n2nc3ccccc3n2)c1`, the Potency entry in assay [1] was “inactive”.

As to `CC(C)(CO)[C@@H](O)C(=O)NCCC(=O)NCCSSCCNC(=O)CCNC(=O)[C@H](O)C(C)(C)CO`, in assay [1], the Potency result was “inactive”.

In the case of `Cc1ncc[nH]1`, the Potency entry in assay [1] was “inactive”.

On to `O=C(NCCNCC(O)COc1ccc(O)cc1)N1CCOCC1` (stereo unspecified), for which the result in assay [3], in assay [8], in assay [4], in assay [5], in assay [6] and in assay [7] was inactive.

`O=C(O)c1cc(N=Nc2ccc(O)c(C(=O)O)c2)ccc1O`: the Potency entry in assay [1] is “inactive”.

`CC(=O)NCCCS(=O)(=O)O`: in assay [1], the Potency result is “inactive”.

Consider `CN(C)C=Nc1c(I)cc(I)c(CCC(=O)O)c1I`, for which the Potency entry in assay [1] is “inactive”.

Regarding `FC(F)(F)C(F)(F)C(F)(F)C(F)(F)C(F)(F)F`, the Potency entry in assay [1] is “inactive”.

On to `CNC(=O)c1c(I)c(C(=O)NCC(=O)Nc2c(I)c(C(=O)O)c(I)c(C(=O)NCCO)c2I)c(I)c(N(C)C(C)=O)c1I`, for which, in assay [1], the Potency result is “inactive”.

As to `OCc1ccccc1`, the Potency result in assay [1] was “inactive”.

As to `C[C@H](O)CN(C)C`, the Potency entry in assay [1] is “inactive”.

For `CC(=O)Oc1cccc(C(=O)O)c1OC(C)=O`, in assay [1], the Potency result is “inactive”.

`Cc1ccc(S(=O)(=O)NCl)cc1`: the Potency result in assay [1] was “inactive”.

As to `CSCCC(N)C(=O)O` (stereo unspecified), the Potency entry in assay [1] is “inactive”.

`O=P(O)(O)OC[C@H]1O[C@](O)(COP(=O)(O)O)[C@@H](O)[C@@H]1O`: in assay [1], the Potency result is “inactive”.

As to `Cc1cccc(C)c1NC(=O)C1CCCCN1C` (stereo unspecified), the Potency entry in assay [1] was “inactive”.

Take `CC[C@H]1OC(=O)[C@H](C)[C@@H](O[C@H]2C[C@@](C)(OC)[C@@H](O)[C@H](C)O2)[C@H](C)[C@@H](O[C@@H]2O[C@H](C)C[C@H](N(C)C)[C@H]2O)[C@](C)(O)C[C@@H](C)CN(C)[C@H](C)[C@@H](O)[C@]1(C)O`: in assay [1], the Potency result is “inactive”.

For `C/C=C/C=C/C(=O)O`, in assay [1], the Potency result is “inactive”.

As to `Cc1cccc(Nc2ncccc2C(=O)O)c1C`, in assay [1], the Potency result is “inactive”.

For `CCOC(=O)C1=C(COCCN)NC(C)=C(C(=O)OC)C1c1ccccc1Cl` (stereo unspecified), the Potency result in assay [1] is “inactive”.

With `CC(C)[C@@H](N)C(=O)O`, in assay [1], the Potency entry is “inactive”.

`COC(=O)CC[C@H](N)C(=O)O`: the Potency entry in assay [1] is “inactive”.

For `O=C(NNCNNC(=O)c1ccncc1)c1ccncc1`, in assay [1], the Potency entry was “inactive”.

In the case of `CNC(=O)C[C@@H](N)C(=O)N[C@@H](C(=O)N[C@@H]1C(=O)N2[C@@H]1SC(C)(C)[C@@H]2C(=O)O)c1ccc(O)cc1`, in assay [1], the Potency result is “inactive”.

In the case of `CC1CC(OC(=O)C(O)c2ccccc2)CC(C)(C)C1` (stereo unspecified), in assay [1], the Potency result is “inactive”.

As to `CCOC(=O)[C@@H](N)CS`, in assay [1], the Potency entry is “inactive”.

`CCc1ccc(S(=O)(=O)O)cc1`: in assay [1], the Potency result is “inactive”.

As for `Cn1c(O)c(N=NC(N)=S)c2ccccc21`, the Potency entry in assay [1] was “inactive”.

In the case of `Cc1cc(=O)c(C(=O)N[C@@H](C(=O)N[C@@H]2C(=O)N3C(C(=O)O)=C(CSc4nnnn4C)CS[C@H]23)c2ccc(O)cc2)c[nH]1`, in assay [1], the Potency result is “inactive”.
